# Experimental data reported in PubChem BioAssay (Tox21).
# Active and inactive are the calls of the source. Where a call stands in place of a potency, no number is given. Calls come from the whole dose curve; as a rule, active = well fitted curve in the direction sought with a large enough effect in the repeat runs; inconclusive = weak or mixed curves; inactive = flat fitted curve, though single readings scatter.
# Assay: qHTS assay to test for compound auto fluorescence at 590 nm (red) in HepG2 cell free culture (AID 720684)
# Conditions: cell-free medium autofluorescence, red 540/590 nm; series mostly up to 91.3 µM
# How it was run: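 Plate contents were MEM with 10% FBS plus test compound or DMSO, no cells. Fluorescence was recorded with 540 nm excitation and 590 nm emission.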
# Tags give direction and shape of the fitted curve or compound fluorescence and quenching.
Structure (SMILES),outcome,"fluorescence, % of Rose Bengal"
C=C1CCC2CC1C2(C)C (centres undefined),inactive,–
CN1CCCC(CC2c3ccccc3Sc3ccccc32)C1 (centres undefined),–,-0.0495% [at 18.6 µM] (inactive)
CC(C)c1nc(CN(C)C(=O)N[C@H](C(=O)N[C@@H](Cc2ccccc2)C[C@H](O)[C@H](Cc2ccccc2)NC(=O)OCc2cncs2)C(C)C)cs1,inactive,–
CC(C)(c1ccccc1)c1ccccc1,inactive,–
CN1CCCC(n2nc(Cc3ccc(Cl)cc3)c3ccccc3c2=O)CC1 (centres undefined),inactive,–
O=C(O)CCCCCCCCCCCBr,inactive,–
CCOc1ccccc1O[C@H](c1ccccc1)[C@H]1CNCCO1,inactive,–
CCOC(=O)c1ccc(C#Cc2ccc3c(c2)C(C)(C)CCS3)nc1,inactive,–
C=C/C(C)=C/C/C=C(\C)CCC=C(C)C,inactive,–
CCOC(=O)C1=C(C)NC(C)=C(C(=O)OC)C1c1cccc(Cl)c1Cl (centres undefined),inactive,–
Oc1cc2c(cc1O)[C@H]1c3ccc(O)c(O)c3OC[C@@]1(O)C2,inactive,–
CCCCCCCCCCCCCCN(CCO)CCO,inactive,–
COc1cc(C(=O)NC2CCN(C)CC2)ccc1Nc1ncc2c(n1)N(C1CCCC1)CC(F)(F)C(=O)N2C,inactive,–
CC1=C(Br)C(=O)C(Br)=C/C1=C(/c1ccccc1S(=O)(=O)O)c1cc(Br)c(O)c(Br)c1C,inactive,–
COc1ccccc1NC(=O)c1cc2ccccc2cc1O,inactive,–
O=C(Nc1cccc2c(=O)cc(-c3nn[nH]n3)oc12)c1ccc(OCCCCc2ccccc2)cc1,inactive,–
O=C(O)c1cccc(-c2noc(-c3ccccc3F)n2)c1,inactive,–
O=C1c2ccccc2C(=O)N1CCc1noc(-c2ccc(CN3CCCCCC3)s2)n1,inactive,–
Oc1c(I)cc(I)c2cccnc12,inactive,–
CCCCC(CC)CN (centres undefined),inactive,–
OCCN1CCN(CCCN2c3ccccc3Sc3ccc(Cl)cc32)CC1,–,-0.146% [at 18.6 µM] (inactive)
Cc1cc(=O)c2c(O)c3c(O)cc(=O)c4c3c3c(cc(O)c1c23)C(C)(C)C=4O,inactive,–
C[C@@H]1CC(=O)NN=C1c1ccc(NN=C(C#N)C#N)cc1,inactive,–
NNC(=O)CP(=O)(c1ccccc1)c1ccccc1,inactive,–
CN(C)CCN1C(=O)c2ccccc2N(C)c2ccccc21,inactive,–
c1ccc(C[n+]2cccc3ccccc32)cc1,inactive,–
CC1CC(OC(=O)C(O)c2ccccc2)CC(C)(C)N1C (centres undefined),inactive,–
CN1C(=O)OC(C)(C)C1=O,inactive,–
CC1=C(CC=O)C(C)(C)CCC1,inactive,–

# Assay: qHTS assay to test for compound auto fluorescence at 460 nm (blue) in HepG2 cell free culture (AID 720685); note: potency is the fitted concentration of half-maximal effect
# Conditions: Cell-free culture medium, blue autofluorescence 405/460 nm; series mostly up to 91.3 µM
# How it was run: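 Compound (23 nL) or DMSO pinned into cell-free MEM with 10% FBS; blue fluorescence read at 405/460 nm excitation/emission, expressed as auto-fluorescence equivalency to triamterene.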
Structure (SMILES),Potency,"fluorescence, % of fluorescent control"
C=C1CCC2CC1C2(C)C (centres undefined),inactive,–
CN1CCCC(CC2c3ccccc3Sc3ccccc32)C1 (centres undefined),–,0.14% [at 18.6 µM] (inactive)
CC(C)c1nc(CN(C)C(=O)N[C@H](C(=O)N[C@@H](Cc2ccccc2)C[C@H](O)[C@H](Cc2ccccc2)NC(=O)OCc2cncs2)C(C)C)cs1,inactive,–
CC(C)(c1ccccc1)c1ccccc1,inactive,–
CN1CCCC(n2nc(Cc3ccc(Cl)cc3)c3ccccc3c2=O)CC1 (centres undefined),inactive,–
O=C(O)CCCCCCCCCCCBr,inactive,–
CCCCN1CCCC1C(=O)Nc1c(C)cc(C)cc1C (centres undefined),inactive,–
Cc1ccccc1N=C(N)Nc1ccccc1C,inactive,–
CCOc1ccccc1O[C@H](c1ccccc1)[C@H]1CNCCO1,inactive,–
C=C/C(C)=C/C/C=C(\C)CCC=C(C)C,inactive,–
Oc1cc2c(cc1O)[C@H]1c3ccc(O)c(O)c3OC[C@@]1(O)C2,inactive,–
CN(C)CCC=C1c2ccccc2C=Cc2ccccc21,inactive,–
CN(C(=O)CN(CCO)CC(=O)N(C)C(C)(C)Cc1ccccc1)C(C)(C)Cc1ccccc1,–,-0.036% [at 18.6 µM] (inactive)
CC(=O)c1ccc([N+](=O)[O-])cc1,inactive,–
CCCCCCCCCCCCCCN(CCO)CCO,inactive,–
COc1cc(C(=O)NC2CCN(C)CC2)ccc1Nc1ncc2c(n1)N(C1CCCC1)CC(F)(F)C(=O)N2C,inactive,–
CC1=C(Br)C(=O)C(Br)=C/C1=C(/c1ccccc1S(=O)(=O)O)c1cc(Br)c(O)c(Br)c1C,inactive,–
COc1ccccc1NC(=O)c1cc2ccccc2cc1O,39.8 µM [fluorescent] (active),–

Structure (SMILES),Potency,"fluorescence, % of fluorescent control"
O=C(Nc1cccc2c(=O)cc(-c3nn[nH]n3)oc12)c1ccc(OCCCCc2ccccc2)cc1,inactive,–
O=C(O)c1cccc(-c2noc(-c3ccccc3F)n2)c1,inactive,–
O=C1c2ccccc2C(=O)N1CCc1noc(-c2ccc(CN3CCCCCC3)s2)n1,inactive,–
Oc1c(I)cc(I)c2cccnc12,inactive,–
CCCCC(CC)CN (centres undefined),inactive,–
OCCN1CCN(CCCN2c3ccccc3Sc3ccc(Cl)cc32)CC1,–,0.0187% [at 18.6 µM] (inactive)
Cc1cc(=O)c2c(O)c3c(O)cc(=O)c4c3c3c(cc(O)c1c23)C(C)(C)C=4O,inactive,–
C[C@@H]1CC(=O)NN=C1c1ccc(NN=C(C#N)C#N)cc1,inactive,–
C[C@H]1c2cccc(O)c2C(O)=C2C(=O)[C@]3(O)C(O)=C(C(N)=O)C(=O)[C@@H](N(C)C)[C@@H]3[C@@H](O)[C@@H]21,inactive,–
NNC(=O)CP(=O)(c1ccccc1)c1ccccc1,inactive,–
CN(C)CCN1C(=O)c2ccccc2N(C)c2ccccc21,inactive,–
C[C@]1(Cn2ccnn2)[C@H](C(=O)O)N2C(=O)C[C@H]2S1(=O)=O,inactive,–
c1ccc(C[n+]2cccc3ccccc32)cc1,inactive,–
CC1CC(OC(=O)C(O)c2ccccc2)CC(C)(C)N1C (centres undefined),inactive,–
COc1ccccc1N1CCN(CC(O)COc2cccc3ccccc23)CC1 (centres undefined),inactive,–
CN1C(=O)OC(C)(C)C1=O,inactive,–
CC1=C(CC=O)C(C)(C)CCC1,inactive,–
